Assay results: PubChem BioAssay (EPA / NIEHS)
Inconclusive results are not listed. Calls of active or inactive are those of the source. How the source made its calls, unless noted: active means hit-call score of the fitted dose curve at least 0.9, where 1 is the maximum; inactive means score below 0.9.

How the values were obtained:
[1] = VALA_TUBHUV_Agonist_CellCount: Viability Assessment in the VALA Sciences human Umbilical Vein Endothelial Tubule Formation (TUBHUV) Agonism Assay (AID 2284309; active means hit-call score of the fitted dose curve at least 0.9, where 1 is the maximum)
In short: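 Viability endpoint by fluorescent imaging of fixed nuclear/CD31-stained HUVEC–HDF co-cultures. Readout is cell count, fitted upward against 0.1% DMSO. Compound exposure was 72 h in 10 ng/ml VEGF, after 3-day co-culture priming.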

[2] = VALA_TUBHUV_Antagonist_CellCount: Viability Assessment in the VALA Sciences human Umbilical Vein Endothelial Tubule Formation (TUBHUV) Antagonism Assay (AID 2284310; active means hit-call score of the fitted dose curve at least 0.9, where 1 is the maximum)
In short: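 Read-out is imaged cell count after nuclear and CD31 staining, fitted against 0.1% DMSO vehicle. Compounds were added for 3 days, in 10 ng/ml VEGF assay medium, to HUVEC–HDF co-cultures pre-grown 3 days.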

[3] = VALA_TUBIPS_Agonist_TubuleLength: VALA Sciences human iPS-derived Endothelial Tubule Formation (TUBIPS) Agonism Assay (AID 2284311; active means hit-call score of the fitted dose curve at least 0.9, where 1 is the maximum)
In short: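 Agonist-mode readout is the gain in imaged tubule length versus DMSO baseline. It was measured by fluorescence high-content imaging 72 h after dosing human iPSC-derived endothelial cells.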

[4] = IUF_NPC2c_oligodendrocyte_migration_120hr: Leibniz Research Institute for Environmental Medicine (IUF) 120-hour Neural Progenitor Cell Migration Assay for Oligodendrocyte Migration (NPC2c) (AID 2284297);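 further: O4-positive oligodendrocyte migration distance divided by radial glia migration distance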
In short: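 Exposure runs 5 days from differentiation onset at 37C, seven concentrations plus solvent control, DMSO at most 0.1%, applied to primary hNPC spheres on laminin. After fixation, O4 immunostaining gives oligodendrocyte distance from the sphere core, relative to radial glia migration.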

[5] = IUF_NPC2a_radial_glia_migration_120hr: Leibniz Research Institute for Environmental Medicine (IUF) 120-hour Neural Progenitor Cell Migration Assay for Radial Glia Migration (NPC2a) (AID 2284298)
In short: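 Migration distance in um, sphere core edge to migration-area edge, derived by nuclei-density algorithm from Hoechst images after 120 h compound exposure. Primary hNPC spheres differentiated on poly-D-lysine/laminin in N2 medium, 37C; medium half-replaced day 3.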

[6] = IUF_NPC2a_radial_glia_migration_72hr: Leibniz Research Institute for Environmental Medicine (IUF) 72-hour Neural Progenitor Cell Migration Assay for Radial Glia Migration (NPC2a) (AID 2284299)
In short: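 Radial glia migration (µm, sphere core edge to migration front, four directions averaged) from brightfield images at 72 h; hNPC spheres differentiating on PDL/laminin in N2 medium, compound exposure at 7 concentrations from plating.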

[7] = IUF_NPC2b_neuronal_migration_120hr: Leibniz Research Institute for Environmental Medicine (IUF) 120-hour Neural Progenitor Cell Migration Assay for Neuron Migration (NPC2b) (AID 2284300)
In short: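 TUBB3-positive neurons are imaged after 120 h of differentiation, and their mean distance from the sphere edge is normalised to radial glia migration. Single 0.3 mm fetal hNPC spheres on poly-D-lysine/laminin received 7 compound concentrations, ≤0.1% DMSO, refreshed at day 3.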

[8] = IUF_NPC3_neuronal_differentiation_120hr: Leibniz Research Institute for Environmental Medicine (IUF) 120-hour Neuronal Differentiation Assay (NPC3) (AID 2284301)
In short: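 Value is percent TUBB3-positive neurons among Hoechst-stained nuclei in the migration area, scored by trained CNN after 120 h differentiation. Primary hNPC spheres on poly-D-lysine/laminin, N2 medium, continuous dosing from day 0, half-refeed day 3; DMSO reference.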

[9] = IUF_NPC4_neurite_length_120hr: Leibniz Research Institute for Environmental Medicine (IUF) 120-hour Neuronal Morphology Assay for Neurite Length (NPC4) (AID 2284302)
In short: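 Neurite length, the mean in um across TUBB3-stained neurons, is derived by skeletonization of high-content images after 120 h differentiation. Compound exposure, 7 concentrations plus solvent control, ran from plating of hNPC spheres on poly-D-lysine/laminin, with medium half-replaced on day 3.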

[10] = IUF_NPC5_oligodendrocyte_differentiation_120hr: Leibniz Research Institute for Environmental Medicine (IUF) 120-hour Oligodendrocyte Differentiation Assay (NPC5) (AID 2284304; active means hit-call score of the fitted dose curve at least 0.9, where 1 is the maximum;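 further: primary human fetal neural progenitor spheres plated to migrate and differentiate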)
In short: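 Oligodendrocyte differentiation scored as O4-positive cells, found by CNN image analysis, as percent of Hoechst-stained nuclei in the migration area. Scoring followed 5 days of exposure of plated hNPC neurospheres differentiating in DMEM/F12 N2 medium at 37C, with compound refreshed at day 3.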

[11] = IUF_NPC4_neurite_area_120hr: Leibniz Research Institute for Environmental Medicine (IUF) 120-hour Neuronal Morphology Assay for Neurite Area (NPC4) (AID 2284305; active means hit-call score of the fitted dose curve at least 0.9, where 1 is the maximum)
In short: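 Neurite area (pixels, nuclei excluded) of TUBB3-positive neurons from hNPC spheres differentiating 5 days under continuous exposure at 37 C, 5% CO2. High-content imaging; loss of signal versus DMSO control across 7 concentrations.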

[12] = IUF_NPC2-5_cytotoxicity_72hr: Cytotoxicity Assessment at 72 hours in the Leibniz Research Institute for Environmental Medicine (IUF) Neural Progenitor Cell Migration and Differentiation Assay for Cytotoxicity (NPC2-5) (AID 2284306; active means hit-call score of the fitted dose curve at least 0.9, where 1 is the maximum;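 further: LDH release into supernatant measured by resorufin fluorescence marking membrane damage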)
In short: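 Membrane-integrity cytotoxicity at 72 h, read as LDH-driven resorufin fluorescence in supernatant. hNPC spheres from fetal cortex differentiate on coated plates in N2 medium, 37C, 5% CO2; seven serial compound concentrations plus solvent control (DMSO ≤0.1%).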

[13] = IUF_NPC2-5_cytotoxicity_120hr: Cytotoxicity Assessment at 120 hours in the Leibniz Research Institute for Environmental Medicine (IUF) Neural Progenitor Cell Migration and Differentiation Assay (NPC2-5) (AID 2284307; active means hit-call score of the fitted dose curve at least 0.9, where 1 is the maximum)
In short: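 Membrane-integrity loss measured as LDH activity in medium supernatant via resazurin-to-resorufin fluorescence after 120 h exposure. hNPC spheres from GW 16-19 fetal cortex differentiated on poly-D-lysine/laminin, 37C, medium half-refreshed day 3; seven concentrations, DMSO max 0.1%.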

[14] = IUF_NPC2-5_cell_number_120hr: Cell Number Assessment at 120 hours in the Leibniz Research Institute for Environmental Medicine (IUF) Neural Progenitor Cell Migration and Differentiation Assay (NPC2-5) (AID 2284308);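 further: count of Hoechst-stained nuclei in migration zone around plated human neural progenitor spheres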
In short: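 Counting of all Hoechst-stained nuclei in the migration area at 120 h, versus DMSO control. Primary hNPC spheres differentiated on poly-D-lysine/laminin in N2 medium at 37C, dosed from day 0 (7 concentrations, DMSO ≤0.1%), half-refed day 3.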

[15] = IUF_NPC2-5_viability_120hr: Viability Assessment at 120 hours in the Leibniz Research Institute for Environmental Medicine (IUF) Neural Progenitor Cell Migration and Differentiation Assay (NPC2-5) (AID 2284312)
In short: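 Alamar blue resorufin fluorescence read after 5 days of differentiation, with compound present from day 0 and replenished at day 3. Primary hNPC spheres on laminin-coated plates, 37C; seven concentrations plus solvent control, fitted against DMSO.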

[16] = read-out: Interleukin-8 (IL8), CXCL8 (gene 3576); assay: BSK_MyoF_IL8: BioMAP Diversity Plus: MyoF Assay for Interleukin-8 (IL8) Biomarker Activity (AID 2284261); conditions: primary human lung fibroblasts
In short: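 IL-8 quantified by ELISA after 24 h compound exposure of primary human lung fibroblasts. SRB staining of parallel cultures flagged cytotoxicity; DMSO served as baseline.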

[17] = read-out: Decorin, DCN (gene 1634); assay: BSK_MyoF_Decorin: BioMAP Diversity Plus: MyoF Assay for Decorin Biomarker Activity (AID 2284265); conditions: primary human lung fibroblasts
In short: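 Decorin protein was quantified by ELISA 24 h after chemical addition to primary human lung fibroblasts and analysed as increase over DMSO. Cytotoxicity was tracked in parallel cultures by SRB total-protein staining read at 560 nm.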

[18] = BSK_MyoF_SRB: Viability Assessment in the BioMAP Diversity Plus: MyoF Assay (AID 2284267); conditions: primary human lung fibroblasts;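 further: total protein by SRB absorbance in parallel cultures as cytotoxicity measure; cells assessed 24 h after compound addition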
In short: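 Cytotoxicity read-out: after 10% TCA fixation, parallel human lung fibroblast cultures were stained with 0.1% SRB at 24 h post-dosing and read at 560 nm; DMSO served as baseline.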

[19] = read-out: Matrix Metallopeptidase 1 (MMP1), MMP1 (gene 4312); assay: BSK_MyoF_MMP1: BioMAP Diversity Plus: MyoF Assay for Matrix Metallopeptidase 1 (MMP1) Biomarker Activity (AID 2284268); conditions: primary human lung fibroblasts
In short: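 Human lung fibroblasts (MyoF system) exposed to chemical for 24 h in 96-well format; MMP1 biomarker quantified by ELISA, with activity fitted in the positive direction relative to DMSO baseline.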

[20] = read-out: TIMP metallopeptidase inhibitor 1 (TIMP1), TIMP1 (gene 7076); assay: BSK_MyoF_TIMP1: BioMAP Diversity Plus: MyoF Assay for TIMP metallopeptidase inhibitor 1 (TIMP1) Biomarker Activity (AID 2284269); conditions: primary human lung fibroblasts
In short: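 TIMP-1 levels were determined by ELISA in human lung fibroblasts treated for 24 h. DMSO served as negative control and baseline for upward curve fitting.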

Measured: outcome

N[C@@H](Cc1cc(I)c(Oc2ccc(O)c(I)c2)c(I)c1)C(=O)O
inactive: [1] | [2] | [3]

S=C(S)NCCNC(=S)S.[Mn+2].[S-]C([S-])=NCCN=C([S-])[S-].[Zn+2]
not listed: [2] | [16] | [17] | [18] | [19] | [20]
inactive: all other assays above

CCN(CC)C(=O)c1cccc(C)c1
not listed: [1] | [2] | [3] | [16] | [17] | [18] | [19] | [20]
inactive: all other assays above

CC(C)CCCCCCc1ccc(O)cc1
inactive: [1] | [3]

CSC(=O)c1cccc2nnsc12
not listed: [1] | [2] | [3] | [16] | [17] | [18] | [19] | [20]
inactive: all other assays above

CC(C)(c1ccc(O)cc1)c1ccc(O)cc1
not listed: [16] | [17] | [18] | [19] | [20]
inactive: all other assays above

COCCO
inactive: [16] | [17] | [18] | [19] | [20]
